Experiments:
Experiment in all cases: log2 ratio of Biotin-Ahx-Ub-VS probe labelling (fragment/DMSO); higher = less target engagement (more negative = stronger competition), active = hit call of the paper (q ≤ 0.05, log2 ratio ≤ -1)
Settings in all cases: compound concentration: 200 uM; treatment time: 3 h
OTUD6B = target: T1, OTUD6B (UniProt Q8N6M0)
T1 sequence (whole entry): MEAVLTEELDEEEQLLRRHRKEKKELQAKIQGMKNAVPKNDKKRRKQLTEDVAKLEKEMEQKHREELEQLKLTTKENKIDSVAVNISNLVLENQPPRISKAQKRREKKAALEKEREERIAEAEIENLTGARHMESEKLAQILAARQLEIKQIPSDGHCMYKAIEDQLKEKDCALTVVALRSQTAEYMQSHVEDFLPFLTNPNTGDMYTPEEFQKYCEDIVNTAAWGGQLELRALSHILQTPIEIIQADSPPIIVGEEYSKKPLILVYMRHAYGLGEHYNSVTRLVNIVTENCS
Outline: (§1)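 Global-median-normalised Spectronaut label-free quantities were compared by unpaired t-test, and values are average log2 ratios of fragment over vehicle. Only proteins with ≥2 unique peptides were used. HEK293T lysate (495 µg per sample) was treated in triplicate with fragment at 200 µM or vehicle for 3 h and then with Biotin-Ahx-Ub-VS at 0.5 µM final for 1 h. Labelled DUBs were then NeutrAvidin-enriched, digested with LysC and trypsin, and run by diaPASEF LC-MS/MS.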

OTUD7B = target: T2, OTUD7B (UniProt Q6GQQ9)
T2 sequence (whole entry): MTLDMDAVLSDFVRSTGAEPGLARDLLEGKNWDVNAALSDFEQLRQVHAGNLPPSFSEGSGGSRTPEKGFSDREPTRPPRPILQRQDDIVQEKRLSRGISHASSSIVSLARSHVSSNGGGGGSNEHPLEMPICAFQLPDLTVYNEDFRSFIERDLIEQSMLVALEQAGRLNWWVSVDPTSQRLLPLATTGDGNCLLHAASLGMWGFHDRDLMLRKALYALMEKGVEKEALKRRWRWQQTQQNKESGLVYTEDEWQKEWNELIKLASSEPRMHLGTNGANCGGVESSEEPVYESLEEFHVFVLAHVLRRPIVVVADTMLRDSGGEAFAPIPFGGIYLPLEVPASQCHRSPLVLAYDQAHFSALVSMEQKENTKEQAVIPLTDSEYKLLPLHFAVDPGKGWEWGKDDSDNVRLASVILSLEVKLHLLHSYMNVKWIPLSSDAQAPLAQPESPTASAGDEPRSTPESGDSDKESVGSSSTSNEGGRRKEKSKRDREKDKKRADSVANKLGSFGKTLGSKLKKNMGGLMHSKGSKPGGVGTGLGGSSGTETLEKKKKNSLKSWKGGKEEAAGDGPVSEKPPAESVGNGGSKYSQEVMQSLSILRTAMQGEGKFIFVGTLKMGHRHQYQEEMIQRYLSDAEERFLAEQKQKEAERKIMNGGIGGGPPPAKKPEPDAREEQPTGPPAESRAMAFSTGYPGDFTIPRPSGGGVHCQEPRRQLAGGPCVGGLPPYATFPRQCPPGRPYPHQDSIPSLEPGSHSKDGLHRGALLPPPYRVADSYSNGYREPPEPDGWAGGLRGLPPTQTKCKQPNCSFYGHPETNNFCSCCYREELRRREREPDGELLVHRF
Outline: as §1

PRPF8 = PRPF8 (UniProt Q6P2Q9)
Outline: as §1

PSMD7 = target: T3, PSMD7 (UniProt P51665)
T3 sequence (whole entry): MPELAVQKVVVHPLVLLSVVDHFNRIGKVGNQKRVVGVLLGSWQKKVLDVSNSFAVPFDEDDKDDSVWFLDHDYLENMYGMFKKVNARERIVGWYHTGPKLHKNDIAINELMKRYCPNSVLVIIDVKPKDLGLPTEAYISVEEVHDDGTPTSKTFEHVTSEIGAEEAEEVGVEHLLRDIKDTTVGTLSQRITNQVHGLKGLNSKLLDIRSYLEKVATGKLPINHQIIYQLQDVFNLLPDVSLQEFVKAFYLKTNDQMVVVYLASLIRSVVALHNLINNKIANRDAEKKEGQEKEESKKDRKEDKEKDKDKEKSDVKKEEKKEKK
Outline: as §1

UCHL1 = UCHL1 (UniProt P09936)
Chain of UCHL1 (P09936 whole entry, looked up): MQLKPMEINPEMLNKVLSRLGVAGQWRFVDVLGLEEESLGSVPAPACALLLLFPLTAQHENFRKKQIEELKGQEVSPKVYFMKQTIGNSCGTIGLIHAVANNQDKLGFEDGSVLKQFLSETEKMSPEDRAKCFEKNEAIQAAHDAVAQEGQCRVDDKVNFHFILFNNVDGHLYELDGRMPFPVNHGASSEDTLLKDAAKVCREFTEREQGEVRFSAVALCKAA
Outline: as §1

UCHL3 = target: T4, UCHL3 (UniProt P15374)
T4 sequence (whole entry): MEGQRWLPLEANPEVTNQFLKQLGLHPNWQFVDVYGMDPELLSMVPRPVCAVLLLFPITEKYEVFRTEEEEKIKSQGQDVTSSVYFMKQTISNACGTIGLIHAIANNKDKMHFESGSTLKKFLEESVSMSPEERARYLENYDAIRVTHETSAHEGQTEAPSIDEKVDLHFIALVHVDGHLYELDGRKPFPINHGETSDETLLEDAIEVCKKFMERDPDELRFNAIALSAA
Outline: as §1

UCHL5 = target: T5, UCHL5 (UniProt Q9Y5K5)
T5 sequence (whole entry): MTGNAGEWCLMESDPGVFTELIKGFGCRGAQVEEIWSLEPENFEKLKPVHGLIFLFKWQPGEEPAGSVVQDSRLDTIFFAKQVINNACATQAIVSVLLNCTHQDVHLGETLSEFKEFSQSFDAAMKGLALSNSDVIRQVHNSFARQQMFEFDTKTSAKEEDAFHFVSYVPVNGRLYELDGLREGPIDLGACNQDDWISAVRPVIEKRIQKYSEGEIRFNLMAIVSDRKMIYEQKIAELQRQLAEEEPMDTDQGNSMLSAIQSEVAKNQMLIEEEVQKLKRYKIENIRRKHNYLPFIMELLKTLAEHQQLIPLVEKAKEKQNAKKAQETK
Outline: as §1

USP10 = USP10 (UniProt Q14694)
Chain of USP10 (Q14694 whole entry): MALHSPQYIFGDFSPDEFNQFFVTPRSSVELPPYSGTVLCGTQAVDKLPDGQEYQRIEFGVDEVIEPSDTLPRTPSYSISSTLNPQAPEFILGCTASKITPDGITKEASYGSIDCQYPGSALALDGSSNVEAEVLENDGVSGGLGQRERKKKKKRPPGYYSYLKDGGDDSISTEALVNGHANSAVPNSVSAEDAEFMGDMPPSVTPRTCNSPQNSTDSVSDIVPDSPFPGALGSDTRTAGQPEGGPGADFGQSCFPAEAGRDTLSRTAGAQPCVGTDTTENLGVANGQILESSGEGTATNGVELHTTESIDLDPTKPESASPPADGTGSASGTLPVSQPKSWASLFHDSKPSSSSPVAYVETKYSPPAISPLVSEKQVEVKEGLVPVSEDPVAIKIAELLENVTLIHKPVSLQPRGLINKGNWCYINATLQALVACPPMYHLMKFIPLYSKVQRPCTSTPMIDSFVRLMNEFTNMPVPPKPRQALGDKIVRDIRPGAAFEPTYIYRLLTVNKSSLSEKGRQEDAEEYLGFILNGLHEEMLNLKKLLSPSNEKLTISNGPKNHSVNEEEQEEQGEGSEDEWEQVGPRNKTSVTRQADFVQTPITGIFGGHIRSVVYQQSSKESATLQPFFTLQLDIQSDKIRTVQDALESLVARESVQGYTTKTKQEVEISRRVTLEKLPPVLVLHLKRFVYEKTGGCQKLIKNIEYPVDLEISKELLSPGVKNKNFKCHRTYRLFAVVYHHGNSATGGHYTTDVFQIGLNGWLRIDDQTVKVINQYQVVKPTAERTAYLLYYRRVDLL
Outline: as §1

USP15 = target: T6, USP15 (UniProt Q9Y4E8)
T6 sequence (whole entry): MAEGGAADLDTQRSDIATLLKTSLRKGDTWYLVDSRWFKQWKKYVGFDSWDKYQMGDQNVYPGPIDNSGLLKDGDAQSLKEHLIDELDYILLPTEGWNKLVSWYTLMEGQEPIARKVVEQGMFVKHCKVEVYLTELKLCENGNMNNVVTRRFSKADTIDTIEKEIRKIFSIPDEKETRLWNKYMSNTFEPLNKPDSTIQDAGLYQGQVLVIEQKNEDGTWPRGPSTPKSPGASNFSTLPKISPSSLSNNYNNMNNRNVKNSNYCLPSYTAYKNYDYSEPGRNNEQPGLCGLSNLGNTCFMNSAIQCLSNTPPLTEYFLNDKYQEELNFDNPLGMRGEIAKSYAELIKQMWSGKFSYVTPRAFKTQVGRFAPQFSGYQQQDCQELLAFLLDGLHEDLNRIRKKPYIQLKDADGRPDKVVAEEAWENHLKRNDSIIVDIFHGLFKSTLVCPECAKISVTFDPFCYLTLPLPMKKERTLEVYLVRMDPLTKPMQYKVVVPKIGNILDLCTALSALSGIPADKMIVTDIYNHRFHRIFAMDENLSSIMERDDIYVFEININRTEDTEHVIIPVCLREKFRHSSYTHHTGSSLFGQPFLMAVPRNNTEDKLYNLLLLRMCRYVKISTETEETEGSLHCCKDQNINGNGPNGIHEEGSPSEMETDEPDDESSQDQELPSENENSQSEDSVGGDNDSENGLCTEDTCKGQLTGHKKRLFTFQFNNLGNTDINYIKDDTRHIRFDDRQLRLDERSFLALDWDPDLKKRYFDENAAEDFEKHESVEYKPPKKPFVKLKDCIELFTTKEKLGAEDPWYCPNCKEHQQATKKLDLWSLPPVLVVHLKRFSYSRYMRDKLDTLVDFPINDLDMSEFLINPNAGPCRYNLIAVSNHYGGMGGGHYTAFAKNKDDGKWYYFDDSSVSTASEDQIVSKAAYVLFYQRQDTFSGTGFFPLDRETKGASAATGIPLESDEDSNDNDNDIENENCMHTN
Outline: as §1

USP16 = USP16 (UniProt Q9Y5T5)
Chain of USP16 (Q9Y5T5 whole entry, looked up): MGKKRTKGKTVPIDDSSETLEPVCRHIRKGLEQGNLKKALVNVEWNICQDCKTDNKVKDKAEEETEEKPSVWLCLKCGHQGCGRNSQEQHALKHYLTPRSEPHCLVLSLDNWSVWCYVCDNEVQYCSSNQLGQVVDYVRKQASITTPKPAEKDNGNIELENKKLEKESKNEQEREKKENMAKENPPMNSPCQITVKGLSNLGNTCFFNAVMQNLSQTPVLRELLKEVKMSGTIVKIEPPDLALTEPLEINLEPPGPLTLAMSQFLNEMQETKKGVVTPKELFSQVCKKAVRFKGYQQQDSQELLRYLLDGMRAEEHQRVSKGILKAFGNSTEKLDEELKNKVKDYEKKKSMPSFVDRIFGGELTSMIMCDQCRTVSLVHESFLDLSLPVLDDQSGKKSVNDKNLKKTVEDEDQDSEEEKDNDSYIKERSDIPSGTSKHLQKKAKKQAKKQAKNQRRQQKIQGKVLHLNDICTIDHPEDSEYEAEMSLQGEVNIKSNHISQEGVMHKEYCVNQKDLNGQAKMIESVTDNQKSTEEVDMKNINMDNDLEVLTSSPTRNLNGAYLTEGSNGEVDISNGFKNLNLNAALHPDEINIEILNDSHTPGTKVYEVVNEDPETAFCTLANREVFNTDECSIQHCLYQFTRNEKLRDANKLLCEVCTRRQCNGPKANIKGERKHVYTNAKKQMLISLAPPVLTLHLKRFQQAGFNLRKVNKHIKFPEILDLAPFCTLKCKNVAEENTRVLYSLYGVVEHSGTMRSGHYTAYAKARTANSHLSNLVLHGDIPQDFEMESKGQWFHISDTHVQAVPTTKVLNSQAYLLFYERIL
Outline: as §1

Measured: log2 ratio of Biotin-Ahx-Ub-VS probe labelling

O=C(CCl)NCCC1=CCCCC1
inactive: OTUD6B -0.254 | OTUD7B -0.269 | PRPF8 0.145 | PSMD7 0.0106 | UCHL3 0.284 | UCHL5 -0.111 | USP10 -0.0126 | USP15 -0.103 | USP16 -0.0314
active: UCHL1 -1.6

Source: the supplement of paper PMC11732987, “Enantioselective OTUD7B fragment discovery through chemoproteomics screening and high-throughput optimisation” (Communications Chemistry, 2025)
